Assay results: PubChem BioAssay (NCI)
Compounds without any hit were thinned out: in the full panel of roughly 83,000, 20% have a hit.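 Activity criterion: percent growth below 10, measured after cells in 96-well plates were exposed to a single compound concentration for 48 hours.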 Activity calls are given as the source filed them.

Assays:
Test in all cases: NCI-60 one-dose screen, 48 h (100 = growth as untreated, 0 = no growth, -100 = all killed)
Settings in all cases: 10 µM unless noted
HCT-15 colon = system: HCT-15 colon
HT29 colon = system: HT29 colon
SNB-75 CNS = system: SNB-75 CNS
SNB-19 CNS = system: SNB-19 CNS
U251 CNS = system: U251 CNS
PC-3 prostate = system: PC-3 prostate
SK-MEL-5 melanoma = system: SK-MEL-5 melanoma
UACC-62 melanoma = system: UACC-62 melanoma
LOX IMVI melanoma = system: LOX IMVI melanoma
SK-MEL-28 melanoma = system: SK-MEL-28 melanoma
SK-MEL-2 melanoma = system: SK-MEL-2 melanoma
EKVX NSCLC = system: EKVX NSCLC
SN12C renal = system: SN12C renal
UO-31 renal = system: UO-31 renal
TK-10 renal = system: TK-10 renal
CAKI-1 renal = system: CAKI-1 renal
A498 renal = system: A498 renal
CCRF-CEM leukemia = system: CCRF-CEM leukemia
MOLT-4 leukemia = system: MOLT-4 leukemia
ACHN renal = system: ACHN renal

Measured: growth

O=C1C(Cl)=C(Oc2ccccc2)C(=O)c2ccccc21
active: CCRF-CEM leukemia 8.95%
inactive: HCT-15 colon 70.5% | HT29 colon 94.1% | SNB-75 CNS 73.1% | SNB-19 CNS 58.4% | U251 CNS 42.1% | PC-3 prostate 47.8% | SK-MEL-5 melanoma 74.8% | UACC-62 melanoma 53% | LOX IMVI melanoma 85% | SK-MEL-28 melanoma 120% | SK-MEL-2 melanoma 73.4% | EKVX NSCLC 87.2% | SN12C renal 87.9% | UO-31 renal 51.7% | TK-10 renal 49.4% | CAKI-1 renal 76.9% | A498 renal 98.7% | MOLT-4 leukemia 57.4%

O=C1Nc2ccccc2/C1=C\c1nc(-c2ccccc2)n2ccccc12
inactive: HCT-15 colon 80.2% | HT29 colon 91.6% | SNB-75 CNS 79.6% | SNB-19 CNS 103% | U251 CNS 89.6% | PC-3 prostate 87.4% | SK-MEL-5 melanoma 89.7% | UACC-62 melanoma 78.3% | LOX IMVI melanoma 84.6% | SK-MEL-28 melanoma 113% | SK-MEL-2 melanoma 94.2% | SN12C renal 96.2% | UO-31 renal 79.8% | TK-10 renal 84.2% | ACHN renal 71.1% | CAKI-1 renal 76.5% | A498 renal 119% | CCRF-CEM leukemia 84.1% | MOLT-4 leukemia 88.1%

Cc1cc(Cl)ccc1NC(=O)c1cc2ccccc2cc1O
active: U251 CNS -14% | PC-3 prostate 0.952% | SK-MEL-5 melanoma 8.89% | SK-MEL-2 melanoma -2.55% | SN12C renal 3.74% | UO-31 renal -2.52% | TK-10 renal -0.787% | CAKI-1 renal -5.76% | A498 renal -12.8% | CCRF-CEM leukemia 8.07%
inactive: HCT-15 colon 13.2% | HT29 colon 80.5% | SNB-75 CNS 38.1% | SNB-19 CNS 20% | UACC-62 melanoma 19.1% | LOX IMVI melanoma 28.9% | SK-MEL-28 melanoma 41.6% | EKVX NSCLC 44.2% | MOLT-4 leukemia 17.7%

C=C1C(=O)O[C@H]2[C@H]1CC/C(COC(=O)N[C@H]1C[C@H](O[C@H]3C[C@](O)(C(=O)CO)Cc4c(O)c5c(c(O)c43)C(=O)c3c(OC)cccc3C5=O)O[C@@H](C)[C@H]1O)=C\CC[C@@]1(C)O[C@@H]21
active: LOX IMVI melanoma 0.614% | SK-MEL-28 melanoma 9.44% | CCRF-CEM leukemia -18.2% | MOLT-4 leukemia -5.6%
inactive: HCT-15 colon 99.2% | HT29 colon 25.2% | SNB-75 CNS 56.4% | SNB-19 CNS 68.4% | U251 CNS 45.3% | PC-3 prostate 78% | SK-MEL-5 melanoma 68.3% | UACC-62 melanoma 34.6% | SK-MEL-2 melanoma 85.5% | EKVX NSCLC 103% | SN12C renal 34.9% | UO-31 renal 83.1% | TK-10 renal 64.9% | CAKI-1 renal 61.7% | A498 renal 70.5%

O=S(=O)(Nc1ccccc1)c1ccc(C2CC3(Cl)C(Cl)=C(Cl)C2(Cl)C3(Cl)Cl)cc1 (stereo not drawn)
active: SN12C renal -18.5% | CAKI-1 renal -19.8%
inactive: HCT-15 colon 50.6% | HT29 colon 35.2% | SNB-75 CNS 69.6% | SNB-19 CNS 77.6% | U251 CNS 39.8% | PC-3 prostate 13.5% | SK-MEL-5 melanoma 60.7% | UACC-62 melanoma 43.6% | LOX IMVI melanoma 39% | SK-MEL-28 melanoma 68.3% | SK-MEL-2 melanoma 74.1% | EKVX NSCLC 36.3% | UO-31 renal 26.7% | TK-10 renal 66.2% | A498 renal 62.4% | CCRF-CEM leukemia 47.6% | MOLT-4 leukemia 30%

O=[N+]([O-])c1ccc(N/N=C(/C(=N/Nc2ccc([N+](=O)[O-])cc2)c2ccccc2)c2ccccc2)cc1
inactive: HCT-15 colon 16.9% | HT29 colon 16.4% | SNB-75 CNS 90.3% | SNB-19 CNS 93.3% | U251 CNS 53.4% | PC-3 prostate 82% | SK-MEL-5 melanoma 86.3% | UACC-62 melanoma 78.6% | LOX IMVI melanoma 61% | SK-MEL-28 melanoma 121% | SK-MEL-2 melanoma 11.2% | EKVX NSCLC 94.1% | SN12C renal 81.4% | UO-31 renal 51.8% | TK-10 renal 94.4% | A498 renal 101% | CCRF-CEM leukemia 90.9% | MOLT-4 leukemia 73.9%

COc1ccc(-c2nnc(-c3ccc4c(c3)nc(-c3ccncc3)n4C3CCCCC3)o2)cc1
inactive: HCT-15 colon 53.6% | HT29 colon 53% | SNB-75 CNS 72.2% | SNB-19 CNS 89.4% | U251 CNS 59.7% | PC-3 prostate 49.7% | SK-MEL-5 melanoma 17.2% | UACC-62 melanoma 68.3% | LOX IMVI melanoma 72.5% | SK-MEL-28 melanoma 94.6% | SK-MEL-2 melanoma 77.3% | EKVX NSCLC 64% | SN12C renal 83.8% | UO-31 renal 38.3% | TK-10 renal 75% | CAKI-1 renal 89.7% | A498 renal 73.9% | CCRF-CEM leukemia 55.5% | MOLT-4 leukemia 44.3%

Clc1ccc(Nc2nnc(COc3ccccc3)c3ccccc23)cc1
inactive: SNB-75 CNS 13.1% | SNB-19 CNS 22% | SN12C renal 17% | CAKI-1 renal 15.4%
active: HCT-15 colon 4.45% | HT29 colon 1.32% | U251 CNS -12.7% | PC-3 prostate -0.2% | SK-MEL-5 melanoma -96.1% | UACC-62 melanoma -27.7% | LOX IMVI melanoma -62% | SK-MEL-28 melanoma 4.73% | SK-MEL-2 melanoma -26.5% | UO-31 renal -12.3% | TK-10 renal -17.5% | ACHN renal 3.37% | A498 renal -17.3% | CCRF-CEM leukemia 1.06% | MOLT-4 leukemia -32.6%

CC(C)NC1CCC(Nc2ccnc3cc(Cl)ccc23)CC1 (stereo not drawn)
active: CCRF-CEM leukemia -32.1%
inactive: HCT-15 colon 99.1% | HT29 colon 77.5% | SNB-75 CNS 83.7% | SNB-19 CNS 109% | U251 CNS 87.7% | PC-3 prostate 78.6% | SK-MEL-5 melanoma 90.8% | UACC-62 melanoma 97.3% | LOX IMVI melanoma 86.6% | SK-MEL-28 melanoma 101% | SK-MEL-2 melanoma 116% | EKVX NSCLC 97.1% | SN12C renal 102% | UO-31 renal 68.8% | TK-10 renal 86.8% | CAKI-1 renal 121% | A498 renal 89.2% | MOLT-4 leukemia 69.2%

COc1ccc2c(O)c(/C=C3\N=Nc4ccccc43)oc2c1C[C@@H]1CCNC[C@H]1F
inactive: HT29 colon 12.3% | SNB-75 CNS 51.1% | SNB-19 CNS 84.1% | U251 CNS 10.1% | PC-3 prostate 68.3% | SK-MEL-5 melanoma 63.9% | UACC-62 melanoma 76% | SK-MEL-2 melanoma 96.9% | EKVX NSCLC 64.5% | SN12C renal 67.7% | UO-31 renal 50.5% | TK-10 renal 84.2% | CAKI-1 renal 64.8% | A498 renal 57.9% | MOLT-4 leukemia 68%
active: HCT-15 colon 6.86% | LOX IMVI melanoma -82.7% | SK-MEL-28 melanoma -70.2% | CCRF-CEM leukemia -16.3%

N#Cc1cnc(NCCc2ccncc2)nc1-n1cnc2ccccc21
inactive: HCT-15 colon 36.8% | HT29 colon 49% | SNB-75 CNS 82.6% | SNB-19 CNS 94.7% | U251 CNS 58.7% | PC-3 prostate 64.1% | SK-MEL-5 melanoma 79.8% | UACC-62 melanoma 48.5% | LOX IMVI melanoma 41.2% | SK-MEL-2 melanoma 34.6% | EKVX NSCLC 72.6% | SN12C renal 65.1% | UO-31 renal 33.3% | TK-10 renal 20.4% | ACHN renal 26.1% | A498 renal 29.6% | CCRF-CEM leukemia 77.2% | MOLT-4 leukemia 47.3%
active: CAKI-1 renal 8.54%
